This is a sample that favours compounds with a hit; in the whole collection about 11% have one here.
HEK293 tox = Cytotoxic Profiling in HEK 293 Cell Line of Diverse Libraries Using Quantitative High-Throughput Screening; HEK 293 viability, ATP luminescence (CellTiter-Glo), 48-72 h; Potency, µM (top dose mostly 115 µM), inactives show at the highest dose activity change, negative = cytotoxicity, hits mostly inhibitors; hit rate 6.6% among 94,000; note: nearly all actives have a fitted effect of over 60% in size
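HEK 293 cells seeded at 250 cells/well were exposed to compound for 48 or 72 hr at 37 degree Celsius. Viability taken as ATP content by CellTiter-Glo luminescence.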
NIH3T3 tox = Cytotoxic Profiling in NIH 3T3 Cell Line of Diverse Libraries Using Quantitative High-Throughput Screening; NIH 3T3 viability, CellTiter-Glo ATP luminescence, 48-72 h; Potency, µM (top dose mostly 96.7 µM), for inactives: at the top dose activity change, negative = cytotoxicity, hits mostly inhibitors; hit rate 4.3% among 94,000; AID 1345082, 2018; note: nearly all actives have a fitted effect of over 55% in size
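Viability of NIH 3T3 cells after 48 or 72 hr compound treatment at 37 °C was assessed by CellTiter-Glo, with luminescence imaged following a 10 min room-temperature step.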
hNpr1 antagonist = Natriuretic polypeptide receptor (hNpr1) antagonism - Primary qHTS; Atrial natriuretic peptide receptor 1 (Homo sapiens), P16066; hit rate 1.6% among 76,000; AID 1347048, 2019; Potency, µM (doses to about 46.3 µM), for the others: at the highest dose activity change, negative = inhibition, most hits filed as inhibitors; HEK293 hNpr1 GloSensor cGMP, ANP-stimulated luminescence; calls by dose curve; note: nearly all actives have a fitted effect of over 60% in size
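HEK293 cells stably expressing human Npr1 and cGMP GloSensor pGS-40F, loaded 2 h with 2% GloSensor reagent, given compound 30 min at room temperature. Luminescence read before and 20 min after 0.1 nM hNppA.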
Luciferase inh = Firefly luciferase inhibition profiling of diverse chemical library using quantitative high-throughput screening | Luciferin 4-monooxygenase (Photinus pyralis), P08659 | purified P. pyralis luciferase, luminescence, biochemical | Potency, µM (top dose mostly 115 µM), most hits filed as inhibitors | hit rate 2.5% among 76,000 | AID 1347043, 2019; note: nearly all actives have a fitted effect of over 65% in size
Target sequence (P08659 whole entry, looked up): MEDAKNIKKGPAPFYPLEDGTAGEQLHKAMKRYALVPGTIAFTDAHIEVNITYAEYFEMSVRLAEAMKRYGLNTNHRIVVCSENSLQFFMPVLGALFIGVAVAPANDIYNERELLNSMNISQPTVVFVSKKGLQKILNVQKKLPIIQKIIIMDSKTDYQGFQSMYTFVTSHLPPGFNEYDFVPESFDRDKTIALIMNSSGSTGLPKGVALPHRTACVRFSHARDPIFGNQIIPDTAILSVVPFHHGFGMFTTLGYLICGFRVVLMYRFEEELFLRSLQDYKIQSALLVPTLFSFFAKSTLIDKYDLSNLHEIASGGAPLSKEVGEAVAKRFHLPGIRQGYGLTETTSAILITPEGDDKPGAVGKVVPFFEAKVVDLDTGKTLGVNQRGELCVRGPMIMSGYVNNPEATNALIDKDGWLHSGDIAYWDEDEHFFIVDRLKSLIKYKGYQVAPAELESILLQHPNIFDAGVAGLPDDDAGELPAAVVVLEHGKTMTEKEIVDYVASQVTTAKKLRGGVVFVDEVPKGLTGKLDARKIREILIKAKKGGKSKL
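Biochemical qHTS: compound (6-point titration) added to 10uM D-luciferin plus 10uM ATP in Tris acetate pH 7.5 buffer with Mg, Tween-20 and BSA, then purified enzyme at 10nM; light output imaged.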
The depositor's hits bear a star; i = inactive; ? = inconclusive; · = not tested or not shown; [ ] = dose if it differs, or a comment. Unless noted, calls come from the whole dose curve; as a rule, active = well fitted curve in the direction sought with a large enough effect; inconclusive = small, poorly fitted or top-dose-only effect, or another doubt; inactive = no such curve, though single readings can be large; an effect the other way counts as inactive or inconclusive. % is set by controls: 0 for no effect and ±100 for the full control effect; potency is the fitted concentration of half-maximal effect.

SMILES | HEK293 tox | NIH3T3 tox | hNpr1 antagonist | Luciferase inh
Cn1ncc2c(C(=O)NC3CCC3)cc(-c3ccccc3C(F)(F)F)nc21 | ? | -27% | · | ·
C#CCNC(=O)c1nc2cccnc2n(C2CC2)c1=O | -10%[172 µM] | -25%[138 µM] | · | ·
CCN1CCCC12Cc1ccccc1CN(C(=O)c1c(C)noc1C)C2 (stereo not given) | -19% | 1% | · | ·
CN1CC(=O)N(C2CCNC2)Cc2c1ncnc2N1CCC(c2ccccc2)CC1 (stereo not given) | 2% | 3% | · | ·
Cc1ccc2c(C(=O)N3CCCCCC3)cc(NC(=O)C3CCC3)cc2n1 | 1% | ? | 3% | i
Cc1ccc2oc([C@H]3CCN(C(=O)C4CC4)C3)nc2c1 | ? | -19%[174 µM] | 5%[70.6 µM] | 35µM*
Cc1ccc(C(=O)N(CC(C)C)CC2CN(C(=O)Nc3cccc(Cl)c3)CCO2)cc1 (stereo not given) | 40µM* | ? | -13% | i
COc1cccc(CCNC(=O)c2ccc3nnc(C4CCOCC4)n3c2)c1 | 0% | -24% | · | ·
Cc1cc(C)cc(-c2ccc(CN3CCCC(NC(=O)c4ccccn4)C3)cc2)c1 (stereo not given) | ? | 14µM* | · | ·
O=C(NC1CCN(c2ccc3nnc(-c4ccccc4)n3n2)CC1)c1cccc(Cl)c1 | -26% | ? | · | ·
O=C1NCN(Cc2ccc(Cl)cc2)C12CCN(Cc1cccnc1)CC2 | ? | ? | 18% | i
O=C(NCc1ccc(F)c(F)c1)c1cn2cc(-c3ccc(C(F)(F)F)cc3)sc2n1 | 56µM* | 45µM* | · | ·
O=C(c1csc(Cc2ccccc2)n1)N1CC[C@H](CO)[C@@H](O)C1 | 4% | i | 2% | i
COCCNc1ncccc1-c1noc([C@@H]2CCCN2Cc2cccc(C#N)c2)n1 | 71µM* | ? | -2%[70.6 µM] | i
O=C(Cc1cccc(Cl)c1)N1CCCC(C(=O)N2CCCC2c2nc3ccncc3[nH]2)C1 (stereo not given) | 2% | i | · | ·
COc1ccc(-c2nc(C)nc3c2CCN(Cc2cccc4ccccc24)CC3)cc1 | 40µM* | ? | 3% | i
Cc1cc(C)cc(C(=O)N2CCN(c3cc(-c4ccc(Cl)cc4)[nH]n3)CC2)c1 | 40µM* | 40µM* | ? | i
COc1ccc(Cn2c(C3CCN(C(=O)COc4cccc(C)c4)CC3)n[nH]c2=O)cc1 | -3% | ? | -2% | i
CC#CCn1cc2c3c(cccc31)[C@H](CC(C)C)N[C@H](C(=O)NC(C)C)C2 | 50µM* | 71µM* | -2%[70.6 µM] | i
COc1ccc(-c2noc([C@@H]3Cc4nc[nH]c4CN3Cc3ccc(NC(C)=O)cc3)n2)cc1 | -7% | -22% | 1% | 35µM*
CN(Cc1cc(C[C@@H]2C[C@H](NCc3cccnc3)C2(C)C)no1)c1ccccc1 | 63µM* | ? | ? | i
COCc1nc(-c2ccc(OC3CN(C(=O)C(C)Oc4ccccc4)C3)cc2)no1 (stereo not given) | 40µM* | ? | ? | i
O=C(Nc1ccccc1)[C@@H]1OCCN(C2CC2)[C@H]1c1ccccc1 | -24% | -13% | · | ·
Cc1ccc(CC(=O)N2CCCN(c3cc(-c4ccc(C)c(C)c4)[nH]n3)CC2)cc1 | 32µM* | 32µM* | ? | i
COc1ccc(C(=O)N[C@H]2CC[C@]3(C)CC[C@@H]4[C@H](OC(=O)[C@H]4C)[C@H]3[C@@H]2C)cc1 | 4%[172 µM] | -10%[174 µM] | 2%[70.6 µM] | i
SMILES | HEK293 tox | NIH3T3 tox | hNpr1 antagonist | Luciferase inh
CC(C)N1CC[C@H](c2nc3ccc(C(F)(F)F)cc3[nH]2)C1 | ? | -25%[174 µM] | 5%[70.6 µM] | 22µM*
C[S+](=O)([O-])N1CCCN(c2ccnc3ccnn23)CC1 | -21%[172 µM] | -26%[138 µM] | · | ·
CN1CC(=O)N(C2CCC2)Cc2c1ncnc2N1CCC(Cc2ccccc2)CC1 | ? | 45µM* | -11% | i
COc1ccc(Cn2c(=O)c(-c3noc(C)n3)c3n(c2=O)CCCCC3)cc1 | -6% | -3% | 17% | i
Cc1ccc(-c2cn3cc(C(=O)NCc4ccccn4)nc3s2)cc1 | 79µM* | ? | · | ·
COc1ccc(-c2nnc(C[C@@H]3C[C@@H](C(C)C)[C@H](CN4CCN(c5ncccn5)CC4)C=C3C)o2)cc1 | 40µM* | ? | -27% | i
COc1ccc(F)cc1-c1ccc(CN2CCCCC2C(=O)NCc2ccccc2F)cc1 (stereo not given) | 25µM* | ? | · | ·
COc1ccccc1-c1cc(C(=O)NCC(F)(F)F)nn2cnnc12 | 2% | -7% | · | ·
COc1ccc2[nH]c3c(c2c1)CCNC31CCN(S(=O)(=O)c2cccnc2)CC1 | 25µM* | ? | 8% | i
Cn1ncc2c(C(=O)Nc3cccnc3)cc(-c3cccc(C(F)(F)F)c3)nc21 | 4% | -11% | · | ·
COc1cccc(-c2cc(C3CCN(S(=O)(=O)c4ccc(F)cc4F)CC3)[nH]n2)c1 | 25µM* | ? | ? | i
CCn1c2c(c(=O)n1Cc1ccccc1)CCN(C(=O)COc1ccccc1)C2 | 5%[172 µM] | 50µM* | 2%[70.6 µM] | i
COc1ccc(CNC(=O)c2noc(-c3ccc(C)cc3)n2)cc1 | -20% | -9% | 1% | i
O=C(O)CCn1ncc2cc(OC3CCN(C(=O)Oc4ccccc4)CC3)ccc21 | -19%[172 µM] | ? | 2%[70.6 µM] | i
C#CCNC(=O)c1cc(-c2ccc(Cl)cc2)nc2c1cnn2C | 89µM* | ? | · | ·
COc1ccc(-c2cc(N3CCN(C(=O)Cc4ccc(Br)cc4)CC3)n[nH]2)cc1 | 1% | i | ? | i
CCOC(=O)C(Cc1cccc(N2CCN(C(=O)c3ccccc3F)CC2)c1)OC (stereo not given) | ? | -29% | · | ·
O=C1NCN(Cc2ccc(Cl)cc2)C12CCN(Cc1ccc(F)cc1)CC2 | 28µM* | 14µM* | -22% | i
Cc1ccc(C(=O)N2CCC(N3C(=O)C4(CCCC4)C3c3scnc3C)CC2)cn1 (stereo not given) | 5% | -30% | 0% | i
O=C(c1cc(C2CC2)[nH]n1)N(Cc1ccc2c(c1)OCO2)C1CC1 | ? | -33% | -7% | 28µM*
Cc1nc2cccnc2n1CC1CCCN(S(=O)(=O)c2ccc(F)cc2)C1 (stereo not given) | ? | -14% | -5% | i
COCCOC(=O)C1=C(C)N=C2SC=C(CC(=O)NCc3cccc(F)c3)N2C1c1ccccc1 (stereo not given) | ? | -26% | -2% | i
Fc1ccc(CN2CC[C@H](c3nc4ccc(C(F)(F)F)cc4[nH]3)C2)cc1F | 10µM* | 13µM* | ? | i
CN(C)c1ccc(-n2cnc3cccnc32)cc1 | ? | ? | 15%[70.6 µM] | 35µM*

Screens deposited in PubChem BioAssay by National Center for Advancing Translational Sciences (NCATS).
